39 compounds from the supplement of paper PMC7380943 can be followed below.
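Also: compound given one day ahead of doxycycline, which switches on I-SceI endonuclease to cut the chromosomally integrated reporter and create DSBs.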

For this experiment, the system named is CLZ3 (HCA2 human fibroblast dual HR-NHEJ reporter). Nature of the experiment: NHEJ repair efficiency (GFP+ cells) relative to control (log10 fold); higher = more non-homologous end joining. Particulars: 5 µM; doxycycline 0.5 ug/mL.
With `O=C(O)[C@H]1O[C@@H](Oc2cc3oc(-c4ccccc4)cc(=O)c3c(O)c2O)[C@H](O)[C@@H](O)[C@@H]1O` [Baicalin], the “NHEJ repair efficiency (log10)” value was -0.073.
For `C=C[C@H]1[C@H](O[C@@H]2O[C@H](CO)[C@@H](O)[C@H](O)[C@H]2O)OC=C(C(=O)OC)[C@H]1CC(=O)O` [Secoxyloganin], the “NHEJ repair efficiency (log10)” value was found to be 0.0169.
Turning to `Oc1cc(O)c2c(c1)O[C@H](c1cc(O)c(O)c(O)c1)[C@H](O)C2` [(-)Epigallocatechin], the “NHEJ repair efficiency (log10)” value was -0.0905.
The value for `CC(C)=CCc1c(-c2ccc(O)cc2O)oc2c3c(cc(O)c2c1=O)OC(C)(C)C=C3` [Morusin] was 0.0648; that for `CCOC(=O)c1c(C(=O)OCC)c(O)c2ccccc2c1O` [Rubidate] was 0.0573.
Next, `C[C@@H]1O[C@@H](O[C@H]2[C@H](Oc3cc(O)c4c(c3)O[C@H](c3ccc(O)cc3)CC4=O)O[C@H](CO)[C@@H](O)[C@@H]2O)[C@H](O)[C@H](O)[C@H]1O` [Naringin]: -0.127; `CC1(C)O[C@H]2CC(=O)OC[C@]23[C@H]2CC[C@@]4(C)[C@H](c5ccoc5)OC(=O)[C@H]5O[C@]54[C@]2(C)C(=O)C[C@@H]13` [Limonin]: 0.0392.
Next, `COC(=O)c1ccc(O)cc1` [Methylparaben]: 0.0529; `CC1(C)CC[C@]2(C(=O)O)CC[C@]3(C)C(=CC[C@@H]4[C@@]5(C)CC[C@H](O)C(C)(C)[C@@H]5CC[C@]43C)[C@@H]2C1` [Oleanolic Acid]: 0.0316; `O=C(O)C1=CO[C@@H](O[C@@H]2O[C@H](CO)[C@@H](O)[C@H](O)[C@H]2O)[C@@H]2C(CO)=CC[C@H]12` [Geniposidic acid]: -0.068.
Regarding `C[C@@]1(CO)C[C@@H](O)C[C@@]2(C)[C@@H]3CC[C@](C)([C@@H](O)CO)C=C3CC[C@H]12` [Kirenol], the “NHEJ repair efficiency (log10)” value is -0.121.
For `C=C[C@@H]1[C@@H](O[C@@H]2O[C@H](CO)[C@@H](O)[C@H](O)[C@H]2O)OC=C(C(=O)OC)[C@@H]1CCOC(=O)c1cc(O)c(O)c(O)c1` [Cornuside I], the “NHEJ repair efficiency (log10)” value is -0.0558.
The value for `O=c1c(O[C@@H]2O[C@H](CO)[C@@H](O)[C@H](O)[C@H]2O)c(-c2ccc(O)cc2)oc2cc(O)cc(O)c12` [Astragalin] was -0.0677; that for `O=C(/C=C/c1ccc(O)c(O)c1)O[C@@H]1CC(O)(C(=O)O)C[C@@H](OC(=O)/C=C/c2ccc(O)c(O)c2)C1O` (some centres undefined) [Isochlorogenic acid A] was 0.0485; that for `C[C@@H]1O[C@@H](O[C@H]2[C@H](OC(=O)[C@]34CCC(C)(C)C[C@H]3C3=CC[C@@H]5[C@@]6(C)C[C@H](O)[C@H](O[C@@H]7O[C@H](CO)[C@@H](O)[C@H](O[C@@H]8O[C@H](CO)[C@@H](O)[C@H](O)[C@H]8O)[C@H]7O)C(CO)(CO)[C@@H]6CC[C@@]5(C)[C@]3(C)C[C@H]4O)OC[C@H](O)[C@@H]2O)[C@H](O)[C@H](O)[C@H]1O[C@@H]1OC[C@@H](O)[C@H](O[C@@H]2OC[C@](O)(CO)[C@H]2O)[C@H]1O` [Platycodin D2] was -0.00927.
The value for `CC(/C=C/C=C(\C)C(=O)O[C@@H]1O[C@H](CO[C@@H]2O[C@H](CO)[C@@H](O)[C@H](O)[C@H]2O)[C@@H](O)[C@H](O)[C@H]1O)=C\C=C\C=C(C)\C=C\C=C(/C)C(=O)O[C@@H]1O[C@H](CO[C@@H]2O[C@H](CO)[C@@H](O)[C@H](O)[C@H]2O)[C@@H](O)[C@H](O)[C@H]1O` [Crocin I] was 0.0171.
Next, `CC(C)=C1C/C=C(\C)CC/C=C(\C)CC1=O` [Germacrone]: 0.0003.
As for `O=c1c(O[C@@H]2O[C@H](CO)[C@@H](O)[C@H](O)[C@H]2O[C@@H]2O[C@H](CO)[C@@H](O)[C@H](O)[C@H]2O)c(-c2ccc(O)c(O)c2)oc2cc(O)cc(O)c12` [Baimaside], the “NHEJ repair efficiency (log10)” value worked out at 0.0574.
Next, `CC12CCC(CC1)C(C)(C)O2` [Eucalyptol]: 0.0692.
The value for `CC(C)=CCC[C@](C)(O[C@@H]1O[C@H](CO)[C@@H](O)[C@H](O)[C@H]1O)[C@H]1CC[C@]2(C)[C@@H]1[C@H](O)C[C@@H]1[C@@]3(C)CC[C@H](O)C(C)(C)[C@@H]3[C@@H](O[C@@H]3O[C@H](CO)[C@@H](O)[C@H](O)[C@H]3O[C@@H]3OC[C@@H](O)[C@H](O)[C@H]3O)C[C@]12C` [Notoginsenoside R1] was -0.0455; that for `CC[C@H](/C=C/[C@@H](C)[C@H]1CC[C@H]2[C@@H]3CC=C4C[C@@H](O)CC[C@]4(C)[C@H]3CC[C@]12C)C(C)C` [Stigmasterol] was -0.155; that for `COc1cc(CNC(=O)CCCCCCC(C)C)ccc1O` [Dihydrocapsaicin] was -0.263.
The value for `CC(C)=CCC/C(C)=C/CC/C(C)=C/CC/C(C)=C/CC/C(C)=C/CC/C(C)=C/CC/C(C)=C/CC/C(C)=C/CC/C(C)=C/CO` [Solanesol] was -0.0479.
Turning to `C=CC(C)(C)c1cc(/C=C/C(=O)c2ccc(O)cc2)c(OC)cc1O` [Licochalcone A], the “NHEJ repair efficiency (log10)” value was -0.106.
Next, `CCCCCCCCCCCCCCCC(=O)OC` [Methyl Palmitate]: 0.0451.
The value for `CC(C)(O)CCc1c(O)cc(O)c2c(=O)c(O)c(-c3ccc(O)cc3)oc12` [Noricaritin] was -0.112; that for `CC1(C)CCC2(C(=O)OC3OC(CO)C(O)C(O)C3O)CCC3(C)C(=CCC4C5(C)CCC(OC6OC(C(=O)O)C(OC7OCC(O)C(OC8OC(CO)C(O)C(O)C8O)C7O)C(O)C6O)C(C)(C)C5CCC43C)C2C1` (centres undefined) [Oleanoside A] was -0.111.
The value for `CC[C@H](CC[C@@H](C)[C@H]1CC[C@H]2[C@@H]3CC=C4C[C@@H](O[C@@H]5O[C@H](CO)[C@@H](O)[C@H](O)[C@H]5O)CC[C@]4(C)[C@H]3CC[C@]12C)C(C)C` [Daucosterol] was -0.00976.
Turning to `OC[C@H]1OC(O)[C@@H](O)[C@@H](O)[C@@H]1O` (some centres undefined) [Mannose], the “NHEJ repair efficiency (log10)” value worked out at 0.0722.
Next, `COc1ccc(-c2oc3c(CC=C(C)C)c(O[C@@H]4O[C@H](CO)[C@@H](O)[C@H](O)[C@H]4O)cc(O)c3c(=O)c2O[C@@H]2O[C@@H](C)[C@H](O)[C@@H](O)[C@H]2O[C@@H]2OC[C@@H](O)[C@H](O)[C@H]2O)cc1` [Epimedin B]: -0.0634.
The value for `COc1ccc([C@@H]2OC[C@H]3[C@@H]2CO[C@@H]3c2ccc3c(c2)OCO3)cc1OC` [Fargesin] was 0.0593; that for `C[C@@]12C[C@@]3(O)O[C@@H](O1)[C@]1(COC(=O)c4ccccc4)[C@@H]3C[C@]12O[C@@H]1O[C@H](COC(=O)c2ccccc2)[C@@H](O)[C@H](O)[C@H]1O` [Benzoylpaeoniflorin] was -0.0544.
The value for `COc1cc(/C=C/C(=O)O)ccc1O` [Sodium Ferulate] was -0.0171; that for `C=C[C@H]1[C@H](O[C@@H]2O[C@H](CO)[C@@H](O)[C@H](O)[C@H]2O)OC=C(C(=O)OC)[C@H]1CCOC(=O)c1cc(O)c(O)c(O)c1` [Cornuside] was 0.0361.
For `CC1(C)[C@@H](O[C@H]2O[C@H](C(=O)O)[C@@H](O)[C@H](O)[C@H]2O[C@@H]2O[C@H](C(=O)O)[C@@H](O)[C@H](O)[C@H]2O)CC[C@]2(C)[C@H]3C(=O)C=C4[C@@H]5C[C@@](C)(C(=O)O)CC[C@]5(C)CC[C@@]4(C)[C@]3(C)CC[C@@H]12` [Monoammonium glycyrrhizinate], the “NHEJ repair efficiency (log10)” value is -0.145.
In the case of `CC(=O)C1=C(O)C=C2Oc3c(C(C)=O)c(O)c(C)c(O)c3C2(C)C1=O` (stereo in doubt) [Usnic Acid], the “NHEJ repair efficiency (log10)” value was found to be 0.00929.
The value for `O=C(O)c1ccccc1O` [Salicylic acid] was 0.019.
The value for `C[C@@H]1[C@H]2[C@H](O[C@@H]3O[C@H](CO)[C@@H](O)[C@H](O)[C@H]3O)OC=C(C(=O)O)[C@H]2C[C@@H]1O` [Loganic Acid] was 0.0621; that for `CC1CCC(C(C)C)C(O)C1` (racemic) [dl-Menthol] was 0.0823.
